# Measured values from PubChem BioAssay (NCI).
# The panel holds about 79,000 compounds, 15% with a hit somewhere; the sample as a whole holds those more often. Values without a mark were called inactive. The source made the active and inactive calls. Rule as the data show it: active = growth inhibition above about 70%; inactive = the rest.
# Tests used:
# [1] = NCI Yeast Anticancer Drug Screen. Data for the rad50 strain (AID 155);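 also: 0% = growth of vehicle-only cultures of the same strain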; conditions: S. cerevisiae rad50 strain growth inhibition; at 50.0 µM; active compounds read high
# Outline: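 Cells are treated with compound, grown, and their growth is then scored against vehicle-only cultures of the same repair-deficient yeast strain.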
# [2] = NCI Yeast Anticancer Drug Screen. Data for the mec2-1 strain (AID 157); conditions: S. cerevisiae mec2-1 strain, at 50.0 µM, active compounds read high
# Outline: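 Growth inhibition is read against vehicle-treated controls after compound exposure of the mec2-1 yeast strain, which is defective in DNA damage repair or cell cycle control.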
# [3] = NCI Yeast Anticancer Drug Screen. Data for the sgs1 mgt1 strain (AID 161);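 also: 0% = growth of cultures given vehicle only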; conditions: S. cerevisiae sgs1 mgt1 strain, at 50.0 µM, active compounds read high
# Outline: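 Growth of a repair-deficient yeast mutant was monitored after compound treatment and expressed as inhibition relative to vehicle-treated cultures.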
# [4] = NCI Yeast Anticancer Drug Screen. Data for the cln2 rad14 strain (AID 165);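 also: 0% = growth equal to vehicle treated cultures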; conditions: S. cerevisiae cln2 rad14 strain, at 50.0 µM, active compounds read high
# Outline: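 Growth inhibition, relative to vehicle-treated controls, is the read-out. The test organism is a yeast strain with defined genetic alterations, cln2 rad14.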
# [5] = NCI Yeast Anticancer Drug Screen. Data for the bub3 strain (AID 167); conditions: S. cerevisiae bub3 mutant strain, at 50.0 µM, active compounds read high
# Outline: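 Part of a panel of yeast mutants defective in DNA damage repair or cell cycle regulation. Each strain is grown with compound, and inhibition is calculated relative to solvent-treated cultures.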
# [6] = NCI Yeast Anticancer Drug Screen. Data for the mlh1 rad18 strain (AID 175); conditions: S. cerevisiae mlh1 rad18 strain growth inhibition; at 50.0 µM; active compounds read high
# Outline: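 Cells of a genetically altered yeast strain, deficient in DNA damage repair, were treated with compound. Their growth was then compared with that of vehicle-treated cultures to give inhibition.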
Compound,growth inhibition [1],growth inhibition [2] [%],growth inhibition [3],growth inhibition [4] [%],growth inhibition [5] [%],growth inhibition [6]
CN(C)c1nc(N)c2ccc(Cl)cc2n1,-8%,10.6,-7.15%,0.85,-8.05,8.7%
COc1ccc(/C(=C/n2ccnc2)C(=O)c2ccc(OC)c(OC)c2)cc1,-41.6%,-18.7,-44.8%,5.8,-25.4,-44.5%
CCCCCC(=O)OCCCc1ccccc1,28.9%,2.9,-0.3%,-12.9,19.4,-6.8%
CC(=O)Nc1ccc(S(=O)(=O)/C(=C\c2ccc(Cl)o2)c2ccc([N+](=O)[O-])o2)cc1,90.1% (active),56.8,92.9% (active),57.5,61.4,92.7% (active)
CN1C(=O)C(Cl)(C#N)C(c2ccccc2)N(C)C1c1ccccc1 (configuration not stated),5.7%,8.05,18%,-37.9,39.4,20.1%
CCC/C(Cl)=N/OC(=O)Nc1cc(C(F)(F)F)ccc1OC,-34.1%,17.6,5.8%,8.5,40.6,21.3%
O=C(Nc1cc(S(=O)(=O)O)cc2cc(S(=O)(=O)O)c(N=Nc3cc(Nc4nc(Cl)nc(Nc5ccc(S(=O)(=O)O)cc5)n4)ccc3S(=O)(=O)O)c(O)c12)c1ccccc1,17.9%,-10.1,10.8%,3.5,0.05,25.2%
COC1(OC)CCC2=C(C)C(=O)CCC2(CO)C1 (configuration not stated),15.7%,-2.95,-5.95%,-51.8,-14.4,-1.9%
COc1ccc(NC(=O)CSc2cc(Cl)ccc2Cl)cc1,10.7%,7.15,32.1%,18.9,21.6,27.9%
Cc1ccc(C(=O)OCC2OC(Cl)CC2OC(=O)c2ccc(C)cc2)cc1 (configuration not stated),22.6%,-13.7,26.8%,-36,2.85,-8.3%
OC(CNC1CC2CCC1C2)COc1cccc2ccccc12 (configuration not stated),68.4%,42.9,76.5% (active),52.4,51,82.4% (active)
COc1ccc2cc(C(=O)O)ccc2c1OC,1.05%,1.7,27%,25.1,-6.3,-3.85%
O=C(O)[C@@H]1OCCOCCO[C@@H](C(=O)O)[C@H](C(=O)O)OCCOCCO[C@H]1C(=O)O,14.7%,0.05,-8.05%,14.4,2.25,-6.4%
O=S(=O)(Oc1cccc2ccccc12)c1ccccc1,-2.7%,-2.5,-5.05%,-5.45,0.95,8.4%
Cc1ccc(S(=O)(=O)OC2C(CI)OCOC(CI)C2OS(=O)(=O)c2ccc(C)cc2)cc1 (configuration not stated),-1.05%,-7.3,-6.3%,-20.4,-21.6,-14.8%
N#Cc1ccccc1N=Nc1nc(N)c(C(N)=O)[nH]1,22.2%,13.7,11.2%,-5.05,4.7,10.2%
CN(C)c1ccc(C2(c3ccc(N(C)C)cc3)NNC(=O)c3cc(N(C)C)ccc32)cc1,21.4%,5,13.2%,16.8,-3.15,1.8%
S=C(Nc1ccccc1)N1CC2C3CCC(O3)C2C1 (configuration not stated),16.6%,12.6,10.2%,3.15,22.5,22.6%
CC12CCC(O)CC1=CCC1C2CCC2(C)C1CC1=CC(C#N)C(=O)NC12O (configuration not stated),3.55%,6.85,1.35%,-65.4,-0.3,17.2%

Compound,growth inhibition [1],growth inhibition [2] [%],growth inhibition [3],growth inhibition [4] [%],growth inhibition [5] [%],growth inhibition [6]
CC(CN1c2ccccc2Sc2ccccc21)N(C)CCO (configuration not stated),3%,-24.7,-4.05%,-1.6,-4.3,-0.9%
CCCCCC(Oc1ccc(Cl)cc1)C(=O)OCC (configuration not stated),22.8%,9.1,14.9%,1.45,15,17.2%
COC(=O)C1(C2(C(=O)OC)NC(C)=C(c3ccccc3)C(=O)O2)NC(C)=C(c2ccccc2)C(=O)O1 (configuration not stated),15.2%,-7.3,-6.95%,8.3,-5.15,15%
CCCCCCCC(C(=O)O)C(=O)O,-2.1%,0.4,10.3%,10.3,-2.5,11.5%
CCOc1ccc(NC(=O)C2=C(C)NC(C)=C(C(=O)Nc3ccc(OCC)cc3)C2c2ccccc2)cc1,-22.9%,-7.4,-20.9%,-17.1,-16.2,-18.2%
CC1=C(O)C(=O)C2C(=O)C1C1Cc3ccccc3C21 (configuration not stated),-21.1%,-2.05,-24.6%,-3.2,-2.1,-17.6%
c1ccc(CN2COc3c(ccc4c5c(ccc34)CN(Cc3ccccc3)CO5)C2)cc1,5%,-10.4,-37.5%,-14.1,-19.9,-9.15%
CCC1CN2CCc3cc(OC)c(OC)cc3C2CC1CC1c2cc(OC)c(OC)cc2CCN1C(=O)C1CCCN1 (configuration not stated),-1.45%,-1.45,12.1%,6.85,7.65,-3.4%
COC(=O)C(C)=C1CCCCC1,17.9%,-3.9,-13.2%,-38,11.6,-13.2%
CCC(=O)Cc1ccc(OC)c(OC)c1,-0.3%,-3.5,19.6%,7.3,9.35,2.5%
CCCCc1ccc(Nc2c(C(=O)OCC)cnc3cc4c(cc23)OCO4)cc1,4.6%,-12.4,-15.2%,8.5,3.95,-17.4%
O=C(NNC(=O)c1ccccc1Br)c1ccccc1Br,-18.9%,-48.8,-9.6%,0.45,-25.1,-18.1%
NNC(=O)c1nnc(N)o1,-11.6%,-12.1,7.25%,-9.45,-11.7,6.45%
CC(/C=N/N(C)C1=NCCCN1)=N/N(C)C1=NCCCN1,14.3%,1.6,-7.35%,-35.6,-2.55,11.2%
CCCCc1cccc2c1OCO2,-18.6%,-0.6,-7.75%,-9.75,-12.5,36.8%
Cn1c[n+](C)c([S-])n1,-13.2%,2.6,-12.1%,-8.45,3,-5.25%
COc1ccc(CC(N)C(=O)NC2C(CO)OC(n3cnc4c(N)ncnc43)C2O)cc1 (configuration not stated),5.65%,-28.6,-1.6%,-74.3,-0.25,-12.8%
N#C/C(=C/NC(=S)N=Nc1c(O)[nH]c2ccccc12)C(N)=O,-33.7%,-51.7,-19.8%,-6.6,-0.9,-18.9%
